Among the data in PubChem BioAssay are composite z-score and z-score values, retold here.

A short description of test [1]: anti-His antibody binders, primary screen, artefact control for SMM control protein annotation, biochemical, small-molecule microarray, 635 nm fluorescence (AID 1128).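 Also: score merges feature fluorescence with signal-to-noise for each printed compound spot.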 To be noted: anti-His Alexa647 antibody binding, higher = more signal.
The subject of test [2] is Human papillomavirus type 1a E7 protein (residues 1-88). Nature of the test: HPV1a E7 small-molecule binders, primary screen, biochemical, small-molecule microarray, residues 1-88, 635 nm (AID 1129). As to conditions: small-molecule microarray binding, fluorescence 635 nm; higher = more signal.
The target of test [3] is Focal adhesion kinase 1 (Homo sapiens) (UniProt Q05397). Nature of the test: small-molecule microarray binders of FAK, primary screen, biochemical, 635/667 nm fluorescence, BSA, DTT (AID 1130).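 Also: composite of spot emission at 667 nm and signal to noise over triplicate slides.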 As to conditions: PTK2 binding, 635 nm fluorescence, higher = more signal.
For test [4], the system named is Fibrinogen (Alexa647-labelled). Nature of the test: fibrinogen binders on compound microarrays, profiling panel, artefact control for SMM control-protein annotation, biochemical, small-molecule microarray, 635/667 nm fluorescence (AID 1131).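 Also: z-score merges 667 nm fluorescence with per-spot signal-to-noise over triplicate slides.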 As to conditions: fibrinogen-A647 binding fluorescence, higher = more signal.
The target in test [5] is Follistatin (Homo sapiens) (UniProt P19883). Nature of the test: follistatin binders on small-molecule microarrays, primary screen, biochemical, small-molecule microarray, 635/667 nm fluorescence (AID 1132). As to conditions: FST binding, 635 nm fluorescence, higher = more signal.
Test [6] has as its target Fibroblast growth factor 2 (Homo sapiens) (UniProt P09038). Nature of the test: FGF2 binders on small-molecule microarrays, primary screen, biochemical, small-molecule microarray, 635/667 nm fluorescence (AID 1133). To be noted: small-molecule microarray binding, FGF2, fluorescence 635/667; higher = more signal.
The nature of test [7]: mitochondrial membrane potential change in A549 cells, profiling panel, cell-based, JC-1 fluorescence, basal, 24 h, 100 nL (AID 1138).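 Also: A549 lung adenocarcinoma cells under basal conditions with no added stimulus; test concentration not given here.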 To be noted: higher = more signal.
The test system of another test is Lefty1. Nature of the test: Lefty1 binders on small-molecule microarrays, primary screen, biochemical, small-molecule microarray, 635/667 nm fluorescence (AID 1139). As to conditions: small-molecule microarray binding, fluorescence 635/667; higher = more signal.
For test [8], the system named is wheat germ agglutinin (Triticum aestivum), Alexa647-labelled. Nature of the test: wheat germ agglutinin binders on compound microarrays, profiling panel, artefact control for SMM control-protein annotation, biochemical, small-molecule microarray, 635/667 nm fluorescence (AID 1140).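 Also: score merges 667 nm feature emission with signal to noise over triplicate slides.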 As to conditions: WGA-A647 binding, 635 nm fluorescence, higher = more signal.
The target in test [9] is Luciferin 4-monooxygenase (Photinus pyralis) (UniProt P08659). Put plainly: firefly luciferase enzyme inhibitors, primary screen, biochemical, luminescence, purified enzyme, 2006 set (AID 1141).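 Also: cell-free assay with purified firefly luciferase at 100 ng per well in PBS; test concentration not given here.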 As to conditions: SteadyGlo luminescence, 30 min, higher = more signal, called active from +8 up or from −8 down.
Test [10] has as its system Wnt5a (protein binding on small-molecule microarray). Nature of the test: Wnt5a binders on small-molecule microarray, primary screen, biophysical, 635/667 nm fluorescence (AID 1142).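 Also: fluorescence read at 667 nm with signal to noise per printed feature.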 To be noted: 635 nm fluorescence, higher = more signal.
Test [11] in a line: cell viability in Huh7 cells, primary screen, cytotoxicity control for HCV replication inhibitor project, CellTiter-Glo luminescence, basal, 48 h (AID 1143).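 Also: Huh7 hepatoma cells carrying a hepatitis C replication reporter with no stimulus; test concentration not given here.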 To be noted: Huh7 HCV replicon, higher = more signal, called active from +8 up or from −8 down. A general note: ATP-based viability assays read luminescence as a measure of living cells.
The nature of test [12]: P. aeruginosa biofilm formation inhibitors, primary screen, PAO1 strain, BacTiter-Glo luminescence, LB-PBS (AID 1144). To be noted: 12 h, higher = more signal.
The nature of test [13]: CREB reporter modulators without forskolin, primary screen, cell-based, PC12, CRE-LacZ reporter, unstimulated (AID 1145). As to conditions: no forskolin, luminescence, 4.5 h, higher = more signal, called active from +8 up or from −8 down.
Test [14] is described as follows: CREB reporter modulators under forskolin, primary screen, cell-based, PC12, CRE-LacZ reporter, forskolin-stimulated (AID 1146).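 Also: PC12 cells with 6xCRE LacZ reporter stimulated by forskolin 10 µM; beta-galactosidase reporter signal reflecting CREB driven transcription.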 To be noted: luminescence, 4.5 h, higher = more signal, called active from +8 up or from −8 down.
Test [15] concerns the target Streptavidin (Streptomyces avidinii) (UniProt P22629). Nature of the test: streptavidin binders on small-molecule microarray, primary screen, artefact control for SMM compound annotation, biophysical, 635/667 nm fluorescence (AID 1147).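 Also: signal reflects streptavidin binding to arrayed compounds as a control protein.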 As to conditions: streptavidin binding, higher = more signal.
Test [16] is described as follows: small-molecule binders of probe aInhba, primary screen, biochemical, small-molecule microarray, 635/667 nm fluorescence (AID 1148).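 Also: score merges 667nm spot fluorescence with signal-to-noise for antibody binding to printed compounds.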 As to conditions: higher = more signal.
Test [17] addresses Torsin-1A (Homo sapiens) (UniProt O14656). Put plainly: torsin A binders from cell lysate, primary screen, small-molecule microarray, wild-type, 635/667 nm (AID 1149). To be noted: COS7 hTOR1A-WT lysate, 635 nm fluorescence, higher = more signal.
Test [18] shares this target. Put plainly: small-molecule binders of mutant TOR1A in lysate, primary screen, cell lysate, small-molecule microarray, COS7 lysate, 635/667 nm fluorescence (AID 1150).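 Also: score pools 667 nm emission and signal to noise measuring lysate protein binding.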 To be noted: COS7 hTOR1A mutant lysate, 635 nm fluorescence, higher = more signal.
For test [19], the system named is Sonic hedgehog protein (Shh). Nature of the test: small-molecule binders of Shh protein, primary screen, biochemical, small-molecule microarray, 635/667 nm fluorescence (AID 1151).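 Also: Shh protein binding to compounds spotted on small-molecule microarray slides; score combines spot fluorescence intensity with signal-to-noise across triplicate slides.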 As to conditions: small-molecule microarray binding, 635 nm fluorescence; higher = more signal.

SMILES strings stand for the structures. Active and inactive are the calls of the source. Unless noted, no rule for the calls is given here.

Streptavidin (Streptomyces avidinii), sequence (P22629 whole entry, looked up): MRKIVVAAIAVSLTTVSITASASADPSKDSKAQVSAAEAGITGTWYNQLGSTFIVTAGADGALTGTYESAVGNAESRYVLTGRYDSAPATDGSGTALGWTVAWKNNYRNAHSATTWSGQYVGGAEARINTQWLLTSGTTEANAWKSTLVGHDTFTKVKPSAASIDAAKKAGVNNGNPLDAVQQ
Follistatin (Homo sapiens), sequence (P19883 whole entry, looked up): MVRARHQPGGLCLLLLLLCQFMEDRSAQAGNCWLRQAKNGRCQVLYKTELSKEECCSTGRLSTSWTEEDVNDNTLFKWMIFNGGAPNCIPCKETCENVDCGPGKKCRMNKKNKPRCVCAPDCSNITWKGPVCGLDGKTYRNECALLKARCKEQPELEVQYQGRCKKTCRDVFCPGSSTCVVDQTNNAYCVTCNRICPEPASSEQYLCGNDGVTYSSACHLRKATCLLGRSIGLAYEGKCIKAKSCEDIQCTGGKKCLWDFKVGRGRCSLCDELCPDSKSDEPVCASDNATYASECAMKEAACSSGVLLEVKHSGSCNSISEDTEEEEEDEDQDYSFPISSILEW
Fibroblast growth factor 2 (Homo sapiens), sequence (P09038 whole entry, looked up): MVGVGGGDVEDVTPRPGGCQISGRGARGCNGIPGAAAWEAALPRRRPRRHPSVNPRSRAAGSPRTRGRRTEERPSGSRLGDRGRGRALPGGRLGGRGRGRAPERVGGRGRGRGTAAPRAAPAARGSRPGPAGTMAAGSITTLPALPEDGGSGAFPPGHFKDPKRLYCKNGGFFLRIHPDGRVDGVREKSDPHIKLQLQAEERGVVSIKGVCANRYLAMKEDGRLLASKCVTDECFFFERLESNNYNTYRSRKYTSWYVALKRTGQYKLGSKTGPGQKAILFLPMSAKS
Focal adhesion kinase 1 (Homo sapiens), sequence (Q05397 whole entry, looked up): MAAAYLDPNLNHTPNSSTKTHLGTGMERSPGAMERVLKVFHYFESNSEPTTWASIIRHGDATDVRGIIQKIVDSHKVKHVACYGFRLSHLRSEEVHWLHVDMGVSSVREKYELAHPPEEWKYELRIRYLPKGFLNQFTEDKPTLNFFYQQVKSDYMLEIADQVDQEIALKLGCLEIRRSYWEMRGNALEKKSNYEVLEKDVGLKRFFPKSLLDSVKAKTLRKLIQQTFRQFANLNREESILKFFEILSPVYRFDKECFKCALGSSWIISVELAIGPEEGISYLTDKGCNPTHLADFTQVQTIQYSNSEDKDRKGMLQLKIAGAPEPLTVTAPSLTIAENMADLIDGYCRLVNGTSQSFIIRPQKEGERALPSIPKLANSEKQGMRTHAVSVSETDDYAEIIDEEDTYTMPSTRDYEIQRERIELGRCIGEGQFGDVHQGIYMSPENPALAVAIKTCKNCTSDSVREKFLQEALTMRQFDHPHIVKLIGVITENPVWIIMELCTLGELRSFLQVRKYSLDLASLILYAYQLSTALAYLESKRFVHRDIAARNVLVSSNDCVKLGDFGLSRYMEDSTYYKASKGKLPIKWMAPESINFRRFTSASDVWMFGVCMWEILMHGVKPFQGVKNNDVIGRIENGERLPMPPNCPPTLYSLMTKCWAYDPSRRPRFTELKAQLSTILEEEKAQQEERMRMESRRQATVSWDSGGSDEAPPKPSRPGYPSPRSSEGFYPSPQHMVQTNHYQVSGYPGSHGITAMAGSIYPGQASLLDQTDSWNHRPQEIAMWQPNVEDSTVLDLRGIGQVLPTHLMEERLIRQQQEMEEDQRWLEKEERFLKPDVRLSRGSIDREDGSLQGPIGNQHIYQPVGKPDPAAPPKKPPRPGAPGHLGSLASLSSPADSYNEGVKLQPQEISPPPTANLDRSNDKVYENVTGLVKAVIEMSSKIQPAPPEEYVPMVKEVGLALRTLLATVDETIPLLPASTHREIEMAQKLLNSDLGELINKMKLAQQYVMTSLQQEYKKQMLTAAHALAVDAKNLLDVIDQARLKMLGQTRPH
Luciferin 4-monooxygenase (Photinus pyralis), sequence (P08659 whole entry, looked up): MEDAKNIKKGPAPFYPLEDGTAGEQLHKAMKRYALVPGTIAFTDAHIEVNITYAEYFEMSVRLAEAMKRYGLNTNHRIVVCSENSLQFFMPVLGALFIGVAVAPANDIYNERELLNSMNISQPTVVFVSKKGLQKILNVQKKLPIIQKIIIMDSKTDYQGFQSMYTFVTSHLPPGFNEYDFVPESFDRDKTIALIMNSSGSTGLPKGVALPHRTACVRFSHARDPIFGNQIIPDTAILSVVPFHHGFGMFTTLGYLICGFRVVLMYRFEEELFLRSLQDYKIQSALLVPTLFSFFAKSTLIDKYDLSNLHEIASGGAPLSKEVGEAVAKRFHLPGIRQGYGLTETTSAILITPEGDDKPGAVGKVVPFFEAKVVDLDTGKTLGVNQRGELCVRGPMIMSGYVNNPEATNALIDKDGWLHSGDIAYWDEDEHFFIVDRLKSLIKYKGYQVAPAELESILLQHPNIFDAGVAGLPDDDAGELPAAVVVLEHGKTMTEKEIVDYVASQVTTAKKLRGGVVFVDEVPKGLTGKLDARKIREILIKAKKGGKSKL
Torsin-1A (Homo sapiens), sequence (O14656 whole entry, looked up): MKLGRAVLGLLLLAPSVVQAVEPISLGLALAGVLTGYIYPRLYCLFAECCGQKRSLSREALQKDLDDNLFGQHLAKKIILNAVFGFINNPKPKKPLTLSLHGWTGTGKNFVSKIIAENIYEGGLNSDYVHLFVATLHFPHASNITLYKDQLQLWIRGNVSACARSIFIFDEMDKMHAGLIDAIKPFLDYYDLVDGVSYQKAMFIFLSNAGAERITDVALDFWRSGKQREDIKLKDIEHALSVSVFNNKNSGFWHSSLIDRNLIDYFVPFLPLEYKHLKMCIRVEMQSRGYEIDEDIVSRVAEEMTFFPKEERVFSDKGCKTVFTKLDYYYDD

Regarding `C=C(CCCC)/C(=C/C[C@H](OC(C)=O)c1ccc(CO)o1)c1cc(C(=O)OC)ccc1OC`, the composite z-score in test [1] is 0.683; in [2], 0.596; in [3], 0.0945; in [4], 0.579; in [5] it was 1.29; in [6], 0.708. Besides, the composite z-score turned out to be 1.42 with Lefty1; 0.789 in [8]; 0.244 in test [10]; 0.772 in test [15]; 0.0622 in test [16]; 0.206 with Torsin-1A (Homo sapiens) [17]. The composite z-score with Torsin-1A (Homo sapiens) [18] was -0.0953; in test [19], 1.53. Besides, the z-score is -0.925 in test [7]; -1.45 (inactive) in test [9]; -3.43 (inactive) in test [11]; -0.193 (inactive) in [12]; 0.709 (inactive) in [13]; 0.0467 (inactive) in [14].

For the compound `COCCOC(=O)N1C(=O)[C@@]2(c3cc(C#CC4=CCCCC4)ccc31)[C@H](c1ccc(OCCO)cc1)N1[C@H](c3ccccc3)[C@H](c3ccccc3)OC(=O)[C@H]1[C@@H]2C(=O)Nc1nc2ccccc2s1`, the composite z-score was 0.317 in [1]; 1.18 in test [2]; 0.358 in [3]; 0.929 in [4]; 1.19 in test [5]; 0.571 in test [6]. For the same compound, the composite z-score was 0.982 in the test with Lefty1; 0.53 in test [8]; 0.329 in test [10]; 1.27 in test [15]; -0.0178 in test [16]; -0.0779 with Torsin-1A (Homo sapiens) [17]. Further, the composite z-score with Torsin-1A (Homo sapiens) [18] came out at 0.394; in test [19] it was 0.911. The z-score was -2.19 in [7]; -2.79 (inactive) in test [9]; -3.52 (inactive) in [11]; -2.45 (inactive) in test [12]; -1.16 (inactive) in test [13]; -0.482 (inactive) in test [14].

With `C[N+](C)(C)CCCC[C@@H]1NC(=O)[C@H]2C[C@@H](C(=O)O)[C@@H](c3cccc(OCCO)c3)N2C1=O`, the composite z-score was 3.61 in test [1]; 1.21 in [2]; 2.21 in test [3]; 0.973 in [4]; 1.15 in [5]; 0.9 in test [6]. The composite z-score with Lefty1 is 0.804; in test [8] it was 1.57; in test [10] it was 1.93; in test [15], 3.77; in test [16], 0.893; with Torsin-1A (Homo sapiens) [17], 1.95. Further, the composite z-score was determined as 2.13 in the test with Torsin-1A (Homo sapiens) [18] and 1.4 in test [19]. Moreover, the z-score in [7] is 0.455; in test [9] it was -0.317 (inactive); in test [11], 0.0605 (inactive); in test [12], 0.308 (inactive); in [13] it was -0.138 (inactive); in test [14], 0.629 (inactive).

Take `Cc1ccc(F)cc1S(=O)(=O)N[C@@H]1CCN(Cc2ccc(C(F)(F)F)cc2)C1`: the composite z-score was -0.175 in [1]; -0.704 in [2]; -0.0343 in test [3]; -0.292 in test [4]; 0.277 in test [5]; -0.456 in test [6]. The composite z-score with Lefty1 is 0.22; in test [8], -0.655; in test [10], -0.192; in [15], -0.381; in test [16], -0.208; in the test with Torsin-1A (Homo sapiens) [17], -0.181. Besides, the composite z-score was 0.319 with Torsin-1A (Homo sapiens) [18] and 0.451 in [19]. The z-score was 0.197 in test [7]; -0.0404 (inactive) in [9]; -4.39 (inactive) in test [11]; 1.2 (inactive) in [12]; 3.48 (inactive) in test [13]; 0.777 (inactive) in [14].

For `O=P(NCC1(CC2(c3ccccc3)CO2)CC1)(c1ccccc1)c1ccccc1` (stereo not given), the composite z-score in test [1] is 0.618; in [2], 0.376; in test [3], 0.338; in [4] it was -1.05; in test [5] it was -1.23; in test [6], -1.36. The composite z-score is -2.28 in the test on Lefty1; -0.0073 in test [8]; -0.402 in [10]; -0.767 in [15]; -0.0448 in test [16]; -0.87 with Torsin-1A (Homo sapiens) [17]. Moreover, the figures for the composite z-score (with Torsin-1A (Homo sapiens) [18]; in [19]) were -0.754 and -1.41, respectively. The z-score in [7] is 1.11; in test [9], 1.33 (inactive); in test [11], -0.814 (inactive); in test [12] it was 0.318 (inactive); in test [13], 0.197 (inactive); in test [14], 1.13 (inactive).
